Source: PubChem BioAssay
Lmaj promast: Leishmania major promastigote growth inhibition, primary screen; Leishmania major promastigotes, resazurin fluorescence viability; inhibition, % at 10 µM; 200,000 compounds, 9% hits; AID 1063, 2008; in the data active = inhibition above about 50%;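 note: promastigotes grown with compound for 44 hours at 28 °C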
CHOP inh: inhibitors of CHOP promoter induction, primary screen, cell-based, unfolded protein response, luciferase reporter | CHO-K1 CHOP-promoter luciferase, tunicamycin-induced, 15-18 h | inhibition, % at 10 µM | 220,000 compounds, 3.8% hits;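 active = compounds that reduced the stress-induced luciferase reporter signal by more than about 70% of percent inhibition, limit read from the data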;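 note: 0% = tunicamycin plus vehicle and 100% = wells without tunicamycin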
RAM inhibit: inhibitors of the yeast RAM network, primary screen, dse1pr::URA3 reporter, 5-FOA selection | inhibition, % at 50 µM | AID 868, 2007 | 190,000 compounds, 1.8% hits | S. cerevisiae dse1pr::URA3 reporter, 5-FOA growth OD615, 2 d; analog-sensitive cbk1-as2 kinase mutant strain;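 active = inhibition above a set limit, 3 SD over mean compound inhibition, cut at about 8.4% in these data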;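 note: 0% = DMSO-only wells with no growth and 100% = 10 µM 1-NA-PP1 full growth; inhibition rescues growth on 5-FOA so higher OD means more RAM inhibition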
WT yeast gro inh: growth inhibition of WT strain, primary screen, mitochondrial fusion inhibitor project, WT and mutant strains, chemical genetic | mitochondrial fusion phenotypic screen | inhibition, % at 10 µM | 190,000 compounds, 2.1% hits | AID 1362, 2008; in the data active = inhibition above about 58%; tested in S. cerevisiae
* marks the source's active call; other numbers are inactive results; . = no result shown. Hits are enriched below; roughly 13% of the tested compounds scored in any of these assays.

SMILES	Lmaj promast	CHOP inh	RAM inhibit	WT yeast gro inh
COc1ccc2c(c1)Cc1sc(NC(=O)c3cccs3)nc1-2	20.6	73.6*	1.3	1.3
CCSCc1nnc(SCC(=O)Nc2nc(C)cs2)n1C	-3.1	7.9	0.0	5.7
CC1CCc2c(sc(NC(=O)COC(=O)C3CCCO3)c2C#N)C1 (configuration not stated)	3.8	-12.1	2.8	19.3
O=C(CN1CCN(c2ccccc2)CC1)Nc1ccc(OCc2ccccc2)cc1	6.6	86.1*	3.2	37.6
CC(C)CC1(C)NC(=O)N(CC(=O)Nc2cccc(S(=O)(=O)N(C)c3ccccc3)c2)C1=O (configuration not stated)	20.7	9.2	2.9	-3.7
COc1ccc2nc(NC(=O)Nc3cccc4ccccc34)sc2c1	-1.0	87.9*	1.7	5.0
Cc1noc(C)c1COc1cccc(C(=O)Nc2ccc(C#N)cc2)c1	82.8*	31.7	1.2	26.4
Cc1cc([N+](=O)[O-])nn1CCCC(=O)Nc1cc(Oc2ccccc2)cc([N+](=O)[O-])c1	-2.9	73.7*	10.2*	11.1
CCCCCc1cc(=O)oc2c(C(CCN3CCCCC3)c3ccc(OC)cc3)c(OC)cc(OC)c12 (configuration not stated)	.	71.5*	.	.
Clc1ccc2nc(-c3ccccn3)c(Nc3ccc4c(c3)OCO4)n2c1	99.9*	-23.3	-0.7	72.9*
CCOC(=O)c1cc2c(s1)-c1ccccc1CC2	2.7	29.0	0.9	16.8
CC(C)(C)C1CCC(C(=O)OCC(=O)N2CCN(C(=O)c3ccco3)CC2)CC1 (configuration not stated)	3.2	6.4	-0.7	31.5
O=C(NCCO)/C(=C\c1ccc([N+](=O)[O-])o1)NC(=O)c1ccccc1	26.6	-10.6	-0.4	-10.8
Cc1cccc(NC(=S)N(CCN(C)C)Cc2cc3cccc(C)c3[nH]c2=O)c1	95.2*	16.9	0.8	-0.9
CCCCNC(=S)N/N=C/c1ccccc1F	-9.2	27.5	0.0	16.9
NNC1=N[C@H]2CS(=O)(=O)C[C@H]2S1	-4.3	-6.3	2.1	5.2
Cc1ccc(NC(=O)C2C3CCCC2C3c2ccccc2)c(C)c1 (configuration not stated)	83.8*	22.3	0.5	15.7
COc1ccc(N2CCN(C(=O)C(C)(C)Oc3ccc(Cl)cc3)CC2)cc1	98.2*	-3.9	1.1	43.1
COc1ccc(C(=O)Nc2nc3c(s2)Cc2cc(OC)ccc2-3)cc1	96.3*	13.3	5.2	2.9
O=c1c2ccccc2nc(COc2ccccc2)n1/N=C/c1cn[nH]c1-c1ccccc1	51.1*	85.1*	4.4	-1.4
COc1ccc(C(NC(=O)c2c(F)c(F)c(F)c(F)c2F)c2ccccc2)cc1 (configuration not stated)	94.9*	-6.0	1.3	29.0
O=C(COc1ccc(NS(=O)(=O)c2ccc(F)cc2)cc1)N1CCOCC1	1.1	-12.0	1.5	-10.5
CCC(CC)C(=O)Nc1cccc(C(=O)Nc2ccc(S(=O)(=O)Nc3ccc(C)cc3)cc2)c1	67.2*	6.2	3.5	33.8
CCOc1cc(/C=C2/SC(=S)NC2=O)ccc1OC(=O)c1ccco1	2.9	36.4	7.8	79.3*
Cc1cccc(N(CC(=O)NCCSCc2ccco2)S(=O)(=O)c2ccccc2)c1	61.2*	9.0	-0.4	13.4
SMILES	Lmaj promast	CHOP inh	RAM inhibit	WT yeast gro inh
CCOc1c(Br)ccc2c1sc1nc[nH]c(=O)c12	1.5	93.1*	3.8	-2.1
C#CCNC(=O)C1=C[C@H](c2ccc3c(c2)OCO3)[C@@H](CCCO)[C@H](OCC)O1	-11.0	23.2	1.4	-20.4
Cc1ccc(O)c(-c2cc3ccccc3[nH]2)c1	59.0*	-11.8	0.3	18.3
O=C(NCCCn1ccnc1)Nc1ccc(Cl)c(Cl)c1	95.5*	13.2	-0.5	27.4
O=C1N2c3ccccc3CCc3cccc(c32)C1(O)C(F)(F)F (configuration not stated)	32.2	67.7	1.6	4.2
CN(C)/C=C1\C(=O)ON=C1c1ccccc1	0.4	19.7	2.1	3.9
CCC(C)NCC(=O)Nc1cc(S(=O)(=O)N(CC)c2ccccc2)ccc1Cl (configuration not stated)	63.7*	37.4	1.8	3.4
Cc1ccc(NS(=O)(=O)c2ccc3[nH]c(=O)sc3c2)cc1	-3.6	9.2	2.2	1.5
Oc1ccc(CNC2CCCCC2)cc1	90.2*	-23.6	0.6	-0.2
O=C(CCl)N1N=C(c2ccco2)CC1c1cccs1 (configuration not stated)	90.0*	90.3*	0.2	-25.1
Oc1ccc(CNc2ccc(F)cc2)c2cccnc12	-3.1	69.5	0.8	11.4
N=C1S/C(=C\c2ccc(O)cc2)C(=O)N1c1ccc(F)cc1	24.2	83.4*	2.6	-2.7
O=C1CCC(C(=O)NCCCn2ccnc2)N1 (configuration not stated)	66.0*	16.4	0.1	3.8
CCN(CC)C(=O)C12CC3CC(CC(Br)(C3)C1)C2	-7.6	-0.2	1.4	-5.7
O=S(=O)(c1cc(Cl)ccc1Cl)N1CC2CCCN2c2ccc(C(F)(F)F)cc21 (configuration not stated)	19.8	53.6	5.7	11.7
CN1C(=O)C(O)(CC(=O)c2ccccc2O)c2cc(Br)ccc21 (configuration not stated)	1.0	15.3	-1.2	12.5
CCOC(=O)CSc1nnc(NC(=O)c2cc([N+](=O)[O-])cc([N+](=O)[O-])c2)s1	82.2*	25.0	3.2	6.1
CCc1c(C)nc2ccc(Br)cc2c1SCCC#N	8.9	60.4	0.1	11.7
CCC(NC(=O)NCc1cccnc1)(C(F)(F)F)C(F)(F)F	-2.4	56.9	0.1	5.1
CCOC(=O)c1c(NC(=S)Nc2ccc(F)cc2)sc2c1CCC2	0.5	73.6*	5.4	6.3
COc1ccc2occ(C(=O)c3coc4ccc(O)c(CN(C)C)c34)c2c1	75.4*	-6.9	-0.1	10.0
Cc1cc(C)c(S(=O)(=O)Nc2cccc(S(=O)(=O)NC3=NCCC3)c2)c(C)c1	-8.5	8.2	0.2	-21.1
Cc1ccccc1OCC(=O)Nc1cccc(C(=O)O)c1	2.0	89.0*	0.4	11.8
O=C(OCCCN1CCCC1)C1(c2ccccc2)CCCC1	99.8*	-5.2	0.2	6.9
CC(C)Cc1nnc(NC(=O)Nc2ccccc2)s1	36.4	70.0*	3.1	-8.7
SMILES	Lmaj promast	CHOP inh	RAM inhibit	WT yeast gro inh
O=c1cnnc(N/N=C/c2ccccn2)[nH]1	.	58.2	.	.
Cc1ccccc1NC(=O)c1cccc(OCc2c(C)noc2C)c1	59.0*	16.4	0.6	-33.4
CCOC(=O)N1CCC(NC(=O)C2CCN(S(=O)(=O)c3ccc4c(c3)oc(=O)n4C)CC2)CC1	0.1	-6.8	0.9	-12.8
CCN1CCN(CCOc2ccccc2OCc2ccccc2)CC1	8.6	6.5	-0.7	4.6
O=C(N/N=C/c1ccco1)c1ccccc1OCc1ccccc1Cl	69.1*	1.2	0.9	-3.5
COc1ccc(Nc2nnc(SC(C(=O)Nc3cc(C)ccc3C)c3ccccc3)s2)cc1 (configuration not stated)	36.3	41.4	4.1	25.9
COc1ccc(C2C(C(=O)c3ccccc3)N3c4ccccc4C=CC3C2[N+](=O)[O-])cc1 (configuration not stated)	44.2	13.2	6.5	12.3
